SMILES strings stand for the structures. Where “and” joins values, the source holds several entries; their conditions need not be identical. Identical values can stand only once. Records with an inconclusive call do not appear. Calls of active or inactive are those of the source. The calls were made as follows: active = hit-call score of the fitted dose curve at least 0.9, where 1 is the maximum; inconclusive = response in the unintended direction; inactive = score below 0.9.

Chain of human Leukotriene B4 Receptor 1 (LTB4-BLT1), LTB4R (gene 1241) (Q15722 whole entry, looked up): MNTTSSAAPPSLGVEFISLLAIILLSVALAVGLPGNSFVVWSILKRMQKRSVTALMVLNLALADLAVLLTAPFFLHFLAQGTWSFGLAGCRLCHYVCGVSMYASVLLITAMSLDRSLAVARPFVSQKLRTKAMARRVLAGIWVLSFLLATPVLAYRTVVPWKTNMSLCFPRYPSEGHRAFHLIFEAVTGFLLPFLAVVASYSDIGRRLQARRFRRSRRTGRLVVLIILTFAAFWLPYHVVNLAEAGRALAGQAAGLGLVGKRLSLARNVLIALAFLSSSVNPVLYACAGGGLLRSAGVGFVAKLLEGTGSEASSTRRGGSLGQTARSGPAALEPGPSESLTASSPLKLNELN
Chain of human Histamine 1 Receptor (H1), HRH1 (gene 3269) (P35367 whole entry, looked up): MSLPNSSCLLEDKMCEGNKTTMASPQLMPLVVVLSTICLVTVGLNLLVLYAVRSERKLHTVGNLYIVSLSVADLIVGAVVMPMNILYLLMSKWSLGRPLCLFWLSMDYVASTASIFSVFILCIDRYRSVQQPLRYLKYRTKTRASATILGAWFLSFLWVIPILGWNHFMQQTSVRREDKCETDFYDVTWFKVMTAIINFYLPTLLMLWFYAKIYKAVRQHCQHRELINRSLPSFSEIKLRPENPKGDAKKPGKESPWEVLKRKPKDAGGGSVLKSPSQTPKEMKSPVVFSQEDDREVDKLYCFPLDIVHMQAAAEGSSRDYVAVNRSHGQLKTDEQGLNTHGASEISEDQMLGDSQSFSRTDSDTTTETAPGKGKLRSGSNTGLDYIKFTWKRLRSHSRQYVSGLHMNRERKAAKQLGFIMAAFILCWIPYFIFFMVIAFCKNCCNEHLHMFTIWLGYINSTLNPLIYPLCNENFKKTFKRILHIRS
Chain of D(1A) dopamine receptor (Homo sapiens) (P21728 whole entry, looked up): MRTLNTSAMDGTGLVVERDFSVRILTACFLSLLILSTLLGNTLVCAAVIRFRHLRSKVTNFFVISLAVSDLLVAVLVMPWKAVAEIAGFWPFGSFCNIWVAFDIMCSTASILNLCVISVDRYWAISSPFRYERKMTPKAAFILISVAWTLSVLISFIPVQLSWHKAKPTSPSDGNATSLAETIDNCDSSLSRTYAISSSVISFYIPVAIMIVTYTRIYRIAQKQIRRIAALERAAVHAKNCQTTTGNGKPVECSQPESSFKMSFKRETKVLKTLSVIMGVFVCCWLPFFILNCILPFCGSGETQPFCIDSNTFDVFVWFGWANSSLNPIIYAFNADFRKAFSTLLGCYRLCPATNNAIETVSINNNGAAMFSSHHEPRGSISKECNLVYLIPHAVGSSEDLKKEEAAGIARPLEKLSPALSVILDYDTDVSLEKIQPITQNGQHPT
Chain of Type-1 angiotensin II receptor (Homo sapiens) (P30556 whole entry, looked up): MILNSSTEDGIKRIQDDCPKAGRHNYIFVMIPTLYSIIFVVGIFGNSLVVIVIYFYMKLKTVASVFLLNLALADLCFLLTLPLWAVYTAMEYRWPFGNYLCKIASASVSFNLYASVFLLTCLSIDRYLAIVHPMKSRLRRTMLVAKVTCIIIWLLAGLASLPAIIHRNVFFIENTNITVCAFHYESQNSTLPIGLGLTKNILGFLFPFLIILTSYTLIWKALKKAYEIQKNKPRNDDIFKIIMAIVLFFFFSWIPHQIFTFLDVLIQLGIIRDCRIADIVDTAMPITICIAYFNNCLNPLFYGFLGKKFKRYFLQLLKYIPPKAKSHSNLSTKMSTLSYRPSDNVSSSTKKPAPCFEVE

In the first test the target is Type-1 angiotensin II receptor (Homo sapiens) (UniProt P30556). Briefly: NVS_GPCR_hAT1: NovaScreen (NVS) G Protein-Coupled Receptor Assay for human Angiotensin II receptor type 1 (AT1) (AID 2283263). On the procedure:
NVS_GPCR_hAT1 is a biochemical, single-readout assay that uses extracted gene-proteins from KAN-TS in a tissue-based cell-free assay. Measurements were taken 3 hours after chemical dosing in a 48-well plate.NVS_GPCR_hAT1 is one of one assay component(s) measured or calculated from the NVS_GPCR_hAT1 assay. It is designed to make measurements of radioligand binding, a form of binding reporter, as detected with scintillation counting signals by Filter-based radiodetection technology.Data from the assay component NVS_GPCR_hAT1 was analyzed into 1 assay endpoint. This assay endpoint, NVS_GPCR_hAT1, was analyzed in the positive analysis fitting direction relative to DMSO as the negative control and baseline of activity. Using a type of binding reporter, loss-of-signal activity can be used to understand changes in the binding as they relate to the gene AGTR1. Furthermore, this assay endpoint can be referred to as a primary readout, because the performed assay has only produced 1 assay endpoint. To generalize the intended target to other relatable targets, this assay endpoint is annotated to the gpcr intended target family, where the subfamily is rhodopsin-like receptor.
Binding assays used specific radioligands (tritiated, iodinated) with non-radioactive competitive displacement ligands in agonist or antagonist protocols (as indicated) and various reference compounds and inhibitors to titrate specific binding to receptors and transporters. Most enzyme assays (CYPs, kinases, phosphatases, proteases, HDACs) used recombinant protein and specific substrates (fluorescence mostly, some colorimetric and radioactive) and inhibitors, followed by a biochemical separation of substrate and product. All assays for the biochemical HTS were initially run in duplicate at a single concentration (10 uM for CYP450 assays and 25 uM for all others). Assay-chemical combinations meeting a pre-defined threshold (e.g., 30% inhibition and other criteria defined below) were then run in singleton concentration-response format with maximum concentration of 20 uM for CYPs and 50 uM for all others. […]
In the case of `C=CCC1=C(C)C(OC(=O)C2C(C=C(C)C)C2(C)C)CC1=O` (stereo unspecified), the compound was classed as inactive. The same measure, in the same setting: under `CCNc1nc(Cl)nc(NC(C)C)n1` stands “inactive”; under `C#CCOS(=O)OC1CCCCC1Oc1ccc(C(C)(C)C)cc1` (stereo unspecified), “inactive”.

The next test has as its target human Histamine 1 Receptor (H1), HRH1 (gene 3269) (UniProt P35367). Briefly: NVS_GPCR_hH1: NovaScreen (NVS) G Protein-Coupled Receptor Assay for human Histamine 1 Receptor (H1) (AID 2283268). In outline: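 Cell-free radioligand displacement at human H1 receptor, 1 h, filter scintillation counting; primary screen 25 uM in duplicate, hits in concentration series; loss of binding fitted vs DMSO.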
`CNC(=S)S`: the call was inactive. Take `CCNc1nc(Cl)nc(NC(C)C)n1`: the compound was called inactive. Same read-out and setting: under `CC(C)Oc1cc(-n2nc(C(C)(C)C)oc2=O)c(Cl)cc1Cl` stands “inactive”. Still for that read-out and setting: under `COP(=S)(OC)Oc1nc(Cl)c(Cl)cc1Cl` stands “inactive”.

Another test deals with D(1A) dopamine receptor (Homo sapiens) (UniProt P21728). Briefly: NVS_GPCR_hDRD1: NovaScreen (NVS) G Protein-Coupled Receptor Assay for human Dopamine Receptor D1 (DRD1) (AID 2283269). Summed up:
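Extracted HEK293 DRD1 is incubated 1 h with compound and a tritiated or iodinated radioligand, then filtered and counted. Screening runs 25 uM in duplicate with on-plate positive and negative controls.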
For the compound `C=CCC1=C(C)C(OC(=O)C2C(C=C(C)C)C2(C)C)CC1=O` (stereo unspecified), the AC50 is 41.6 µM (active) and 29.3 µM (active). Regarding `O=C(Nc1ccccc1)Nc1ccnc(Cl)c1`, the half-maximal activity concentration (AC50) is 14.5 µM (active). Same read-out and setting: the same measure for `CCCCNC(=O)OCC#CI`: 15.3 µM (active) and 9.21 µM (active); for `CC1COC(Cn2cncn2)(c2ccc(Oc3ccc(Cl)cc3)cc2Cl)O1` (stereo unspecified): 6.97 µM (active). In the case of `CO/C=C(/C(=O)OC)c1ccccc1Oc1cc(Oc2ccccc2C#N)ncn1`, the compound was called inactive. For `C=CCC1=C(C)[C@@H](OC(=O)[C@@H]2[C@@H](C=C(C)C)C2(C)C)CC1=O`, the AC50 is 25 µM (active). Same read-out and setting: under `C#CCOS(=O)OC1CCCCC1Oc1ccc(C(C)(C)C)cc1` (stereo unspecified) stands 25 µM (active). The same measure, in the same setting: under `COP(=S)(OC)Oc1nc(Cl)c(Cl)cc1Cl` stands 12.6 µM (active).

For `COc1ccc(C(c2ccc(OC)cc2)C(Cl)(Cl)Cl)cc1`, the outcome was inactive. As for `CN(C)C(=S)SSC(=S)N(C)C`, the AC50 is 4.51 µM (active).

Another test concerns the target human Leukotriene B4 Receptor 1 (LTB4-BLT1), LTB4R (gene 1241) (UniProt Q15722). Briefly: NVS_GPCR_hLTB4_BLT1: NovaScreen (NVS) G Protein-Coupled Receptor Assay for human Leukotriene B4 Receptor 1 (LTB4-BLT1) (AID 2283271). In outline: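 Radioligand displacement binding on receptor extracted from human neutrophils, cell-free, 1 h after dosing; filter-based scintillation counting. Primary screen in duplicate at 25 uM, actives retested in concentration-response up to 50 uM; loss of signal versus DMSO.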
On to `OC(c1ccc(Cl)cc1)(c1cncnc1)c1ccccc1Cl` (stereo unspecified), for which the compound was called inactive. Same read-out and setting: the same measure for `CC1COC(Cn2cncn2)(c2ccc(Oc3ccc(Cl)cc3)cc2Cl)O1` (stereo unspecified): “inactive”. With `CO/C=C(/C(=O)OC)c1ccccc1Oc1cc(Oc2ccccc2C#N)ncn1`, the AC50 is 14.6 µM (active). As for `COc1ccc(C(c2ccc(OC)cc2)C(Cl)(Cl)Cl)cc1`, the result was inactive.

A word on the AC50: it is the concentration at which the activity in the assay is half-maximal.

The record behind these values is PubChem BioAssay (EPA / NIEHS).
